Holding throughout (assay): DAPPL (digital affinity profiling via proximity ligation, sequencing); 10 mM Tris-HCl pH 7.5, 50 mM NaCl, 1 mM DTT, 4% glycerol, room temperature, 30 min; GST-TFs on glutathione beads, 16-mer random dsDNA library, 0.1% formaldehyde crosslink after washing; high values mean tight binding
What all share (settings): protein: recombinant; tags: N-terminal GST; dsDNA, one strand shown

One test has as its target T1, ERF (Homo sapiens, UniProt P50548 1-548).
T1 sequence: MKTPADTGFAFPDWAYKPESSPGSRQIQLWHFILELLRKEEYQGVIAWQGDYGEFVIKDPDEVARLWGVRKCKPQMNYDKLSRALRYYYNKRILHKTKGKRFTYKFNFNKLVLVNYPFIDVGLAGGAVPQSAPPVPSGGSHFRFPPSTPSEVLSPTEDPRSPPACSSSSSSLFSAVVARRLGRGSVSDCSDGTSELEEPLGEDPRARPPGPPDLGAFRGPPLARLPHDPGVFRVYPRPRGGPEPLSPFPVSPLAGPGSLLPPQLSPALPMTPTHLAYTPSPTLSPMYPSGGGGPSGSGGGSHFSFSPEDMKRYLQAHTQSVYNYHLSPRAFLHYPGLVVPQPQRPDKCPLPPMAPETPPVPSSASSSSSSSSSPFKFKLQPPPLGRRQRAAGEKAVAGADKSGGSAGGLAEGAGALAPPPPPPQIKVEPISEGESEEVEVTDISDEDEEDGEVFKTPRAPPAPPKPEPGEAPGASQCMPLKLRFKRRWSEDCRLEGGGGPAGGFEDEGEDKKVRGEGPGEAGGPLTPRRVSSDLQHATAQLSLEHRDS
The essentials:
(§1)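 The binding signal reported is, for every hexamer, its read frequency for a factor over its read frequency for the tag-only sample. Reads came from pools of yeast-expressed, GST-fused human transcription factors on glutathione beads, barcoded with DNA and mixed with that sample, which were incubated with 200 nmole of a random double-stranded 16-mer DNA library in Tris/NaCl/DTT/glycerol buffer at room temperature for 30 min. After washing, the pools were crosslinked with 0.1% formaldehyde, proximity-ligated with BsaI/T4 ligase for 1 h at 37 °C, PCR-amplified and sequenced on an Illumina NextSeq500.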

The target of a further test is T2, ETV3L (Homo sapiens, UniProt Q6ZN32 1-361).
T2 sequence: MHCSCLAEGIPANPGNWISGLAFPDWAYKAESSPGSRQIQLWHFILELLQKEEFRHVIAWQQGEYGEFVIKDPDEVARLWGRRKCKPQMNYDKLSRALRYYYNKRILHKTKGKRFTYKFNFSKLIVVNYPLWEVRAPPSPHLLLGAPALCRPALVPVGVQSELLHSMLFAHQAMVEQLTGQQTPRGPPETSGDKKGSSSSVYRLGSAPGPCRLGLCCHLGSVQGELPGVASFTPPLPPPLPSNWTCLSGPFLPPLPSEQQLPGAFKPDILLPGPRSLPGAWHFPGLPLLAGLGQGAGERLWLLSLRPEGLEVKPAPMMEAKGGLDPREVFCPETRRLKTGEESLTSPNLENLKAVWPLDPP
The essentials:
as §1

The target in a further test is T3, ETS2 (Homo sapiens, UniProt P15036 1-469).
T3 sequence: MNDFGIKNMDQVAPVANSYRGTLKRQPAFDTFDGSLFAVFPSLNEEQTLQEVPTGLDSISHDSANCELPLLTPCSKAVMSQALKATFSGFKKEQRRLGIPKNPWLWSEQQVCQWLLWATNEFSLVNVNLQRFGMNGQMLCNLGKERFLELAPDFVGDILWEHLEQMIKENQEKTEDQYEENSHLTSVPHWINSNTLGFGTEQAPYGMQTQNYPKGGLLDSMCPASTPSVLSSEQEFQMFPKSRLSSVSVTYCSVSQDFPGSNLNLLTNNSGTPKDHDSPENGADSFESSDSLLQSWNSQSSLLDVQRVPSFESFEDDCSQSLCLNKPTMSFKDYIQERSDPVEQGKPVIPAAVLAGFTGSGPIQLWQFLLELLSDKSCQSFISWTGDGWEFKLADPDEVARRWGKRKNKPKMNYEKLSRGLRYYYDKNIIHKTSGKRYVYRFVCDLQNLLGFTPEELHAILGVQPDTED
The essentials: as §1

The target in another test is T4, SPDEF (Homo sapiens, UniProt O95238 1-335).
T4 sequence: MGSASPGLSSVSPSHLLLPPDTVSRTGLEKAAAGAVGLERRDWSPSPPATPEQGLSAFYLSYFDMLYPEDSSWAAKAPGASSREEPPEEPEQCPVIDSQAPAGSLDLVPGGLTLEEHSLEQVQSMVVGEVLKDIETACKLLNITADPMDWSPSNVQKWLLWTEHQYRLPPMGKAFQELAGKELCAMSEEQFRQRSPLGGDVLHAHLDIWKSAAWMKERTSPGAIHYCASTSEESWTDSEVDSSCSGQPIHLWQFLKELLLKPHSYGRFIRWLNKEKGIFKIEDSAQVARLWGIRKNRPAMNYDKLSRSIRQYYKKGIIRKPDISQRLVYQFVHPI
The essentials:
as §1

For a further test, the target named is T5, ETV7 (Homo sapiens, UniProt Q9Y603 1-341).
T5 sequence: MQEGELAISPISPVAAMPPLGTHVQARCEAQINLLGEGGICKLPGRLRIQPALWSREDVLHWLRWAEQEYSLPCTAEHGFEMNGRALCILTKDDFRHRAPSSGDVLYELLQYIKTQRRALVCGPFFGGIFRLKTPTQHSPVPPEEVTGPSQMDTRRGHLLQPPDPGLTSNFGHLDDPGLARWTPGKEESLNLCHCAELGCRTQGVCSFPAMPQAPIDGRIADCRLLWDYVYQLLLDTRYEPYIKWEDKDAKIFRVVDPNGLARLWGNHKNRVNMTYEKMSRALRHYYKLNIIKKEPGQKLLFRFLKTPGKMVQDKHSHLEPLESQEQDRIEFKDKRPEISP
In short, it runs like this:
as §1

In another test the target is T6, ELF5 (Homo sapiens, UniProt Q9UKW6-2 1-255).
T6 sequence: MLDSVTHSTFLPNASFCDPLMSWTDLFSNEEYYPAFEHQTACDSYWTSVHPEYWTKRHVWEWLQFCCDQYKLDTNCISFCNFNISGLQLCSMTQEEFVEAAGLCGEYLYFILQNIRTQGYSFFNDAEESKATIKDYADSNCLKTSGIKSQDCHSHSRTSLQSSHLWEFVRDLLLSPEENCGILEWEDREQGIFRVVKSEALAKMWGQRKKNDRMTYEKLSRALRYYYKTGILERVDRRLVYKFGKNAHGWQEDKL
The essentials: as §1

For a further test, the target named is T7, ETV3 (Homo sapiens, UniProt P41162-2 1-143).
T7 sequence: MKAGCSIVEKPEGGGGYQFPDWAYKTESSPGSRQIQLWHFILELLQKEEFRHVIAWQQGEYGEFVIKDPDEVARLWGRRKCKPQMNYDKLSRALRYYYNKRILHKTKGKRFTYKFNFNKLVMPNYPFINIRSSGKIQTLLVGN
The essentials: as §1

The target in the next test is ETV6 (Homo sapiens, UniProt P41212 1-452). The essentials: as §1
Chain of ETV6 (P41212 whole entry): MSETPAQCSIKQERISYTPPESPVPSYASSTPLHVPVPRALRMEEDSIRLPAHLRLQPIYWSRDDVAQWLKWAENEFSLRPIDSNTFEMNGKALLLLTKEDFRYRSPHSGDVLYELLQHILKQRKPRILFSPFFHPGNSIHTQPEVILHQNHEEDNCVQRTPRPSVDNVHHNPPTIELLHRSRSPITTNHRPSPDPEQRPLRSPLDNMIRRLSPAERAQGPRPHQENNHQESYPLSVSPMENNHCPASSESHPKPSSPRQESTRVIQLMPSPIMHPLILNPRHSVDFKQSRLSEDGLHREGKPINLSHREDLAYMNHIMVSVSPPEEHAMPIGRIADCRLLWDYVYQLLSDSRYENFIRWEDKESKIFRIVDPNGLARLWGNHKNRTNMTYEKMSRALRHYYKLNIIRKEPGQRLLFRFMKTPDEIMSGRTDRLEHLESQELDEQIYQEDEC

This is an account of results in PMC7862700, “An all-to-all approach to the identification of sequence-specific readers for epigenetic DNA modifications on cytosine”.

For the sequence CTTATG, the binding signal with ERF was 1.52 fold enrichment (6-mer frequency, TF over GST control); with ETV3L it was 1.35 fold enrichment (6-mer frequency, TF over GST control); in the test with ETS2, 1.43 fold enrichment (6-mer frequency, TF over GST control); with SPDEF, 1.53 fold enrichment (6-mer frequency, TF over GST control); in the test with ETV7 it was 1.47 fold enrichment (6-mer frequency, TF over GST control); with ELF5, 1.42 fold enrichment (6-mer frequency, TF over GST control). Also, the binding signal is 1.64 fold enrichment (6-mer frequency, TF over GST control) in the test with ETV3 and 1.4 fold enrichment (6-mer frequency, TF over GST control) with ETV6.

Regarding TCACCA, the binding signal is 1.12 fold enrichment (6-mer frequency, TF over GST control) with ERF; 1.16 fold enrichment (6-mer frequency, TF over GST control) in the test with ETV3L; 1.08 fold enrichment (6-mer frequency, TF over GST control) in the test with ETS2; 1.13 fold enrichment (6-mer frequency, TF over GST control) with SPDEF; 1.04 fold enrichment (6-mer frequency, TF over GST control) with ETV7; 1.07 fold enrichment (6-mer frequency, TF over GST control) in the test with ELF5. Moreover, the binding signal in the test with ETV3 is 1.19 fold enrichment (6-mer frequency, TF over GST control); with ETV6, 1.08 fold enrichment (6-mer frequency, TF over GST control).

Take TTTTAT: the binding signal with ERF was 1.17 fold enrichment (6-mer frequency, TF over GST control); with ETV3L it was 1.39 fold enrichment (6-mer frequency, TF over GST control); in the test with ETS2 it was 1.23 fold enrichment (6-mer frequency, TF over GST control); with SPDEF, 1.22 fold enrichment (6-mer frequency, TF over GST control); with ETV7, 1.34 fold enrichment (6-mer frequency, TF over GST control); with ELF5 it was 1.3 fold enrichment (6-mer frequency, TF over GST control). The binding signal with ETV3 was 1.45 fold enrichment (6-mer frequency, TF over GST control); with ETV6 it was 1.36 fold enrichment (6-mer frequency, TF over GST control).

For the sequence TCTCGG, the binding signal is 1.24 fold enrichment (6-mer frequency, TF over GST control) with ERF; 1.48 fold enrichment (6-mer frequency, TF over GST control) in the test with ETV3L; 1.3 fold enrichment (6-mer frequency, TF over GST control) with ETS2; 1.24 fold enrichment (6-mer frequency, TF over GST control) with SPDEF; 1.23 fold enrichment (6-mer frequency, TF over GST control) with ETV7; 1.32 fold enrichment (6-mer frequency, TF over GST control) in the test with ELF5. In addition, the binding signal with ETV3 was 1.37 fold enrichment (6-mer frequency, TF over GST control); with ETV6, 1.33 fold enrichment (6-mer frequency, TF over GST control).

In the case of CTCCAC, the binding signal with ERF was 1.31 fold enrichment (6-mer frequency, TF over GST control); in the test with ETV3L, 1.45 fold enrichment (6-mer frequency, TF over GST control); with ETS2, 1.43 fold enrichment (6-mer frequency, TF over GST control); with SPDEF, 1.27 fold enrichment (6-mer frequency, TF over GST control); with ETV7, 1.39 fold enrichment (6-mer frequency, TF over GST control); with ELF5, 1.35 fold enrichment (6-mer frequency, TF over GST control). Further, the binding signal in the test with ETV3 is 1.3 fold enrichment (6-mer frequency, TF over GST control); with ETV6 it was 1.26 fold enrichment (6-mer frequency, TF over GST control).

As for ACTTTT, the binding signal with ERF is 1.26 fold enrichment (6-mer frequency, TF over GST control); with ETV3L, 1.25 fold enrichment (6-mer frequency, TF over GST control); in the test with ETS2, 1.25 fold enrichment (6-mer frequency, TF over GST control); in the test with SPDEF it was 1.25 fold enrichment (6-mer frequency, TF over GST control); in the test with ETV7, 1.36 fold enrichment (6-mer frequency, TF over GST control); in the test with ELF5, 1.26 fold enrichment (6-mer frequency, TF over GST control). Besides, the binding signal is 1.31 fold enrichment (6-mer frequency, TF over GST control) with ETV3 and 1.34 fold enrichment (6-mer frequency, TF over GST control) with ETV6.

Regarding ATGTTA, the binding signal with ERF was 1.21 fold enrichment (6-mer frequency, TF over GST control); with ETV3L it was 1.2 fold enrichment (6-mer frequency, TF over GST control); in the test with ETS2, 1.24 fold enrichment (6-mer frequency, TF over GST control); with SPDEF, 1.26 fold enrichment (6-mer frequency, TF over GST control); with ETV7, 1.23 fold enrichment (6-mer frequency, TF over GST control); with ELF5 it was 1.21 fold enrichment (6-mer frequency, TF over GST control). The binding signal with ETV3 is 1.23 fold enrichment (6-mer frequency, TF over GST control); with ETV6 it was 1.28 fold enrichment (6-mer frequency, TF over GST control).
